Assay outcomes (PubChem BioAssay)
Shown are actives, neighbours in structure and some others; about 19% of the full set was active somewhere.
HT1080NT lethal: kills 2HG-producing HT-1080-NT fibrosarcoma cells; HT-1080-NT fibrosarcoma viability, CellTiter-Glo ATP luminescence, 48 h; Potency, µM (titrated, usually from 46.1 µM), inactives show top-dose activity, negative = less viability, actives largely listed as cytotoxic; 360,000 compounds, 1.6% hits;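 note: NT is the 2HG producing partner of a matched IDH1 knockdown line; potency is the fitted concentration of half-maximal effect; 0% = DMSO-treated cells and -100% = media-only wells without cells; nearly all actives have a fitted effect of over 55% in size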
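Read-out is CellTiter-Glo luminescence after 10 minutes at room temperature, following 48 hours' compound treatment of HT-1080-NT cells (750 cells/well, RPMI, 5% FBS, 37 degrees C).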
IL-1B inflam inh: blocks inflammasome-driven IL-1 beta release. 360,000 compounds, 4.7% hits. THP-1 LPS/ATP IL-1B secretion, AlphaLISA, 16 h; hits give low values. activity change, % at 57.5 µM; in the data active = activity change below about -50%; inconclusive = mostly about -30% to -49%
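THP-1 cells pretreated 1 hr with compounds (up to 57.5 uM final), then stimulated with LPS (250 ng/mL final) plus ATP (1.25 mM final); secreted IL-1B measured by AlphaLISA after 16 hr, decreased signal indicating inhibition.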
ELG1 DNA repair: inhibitors of ELG1-dependent DNA repair in HEK293T cells; HEK293T ELG1-luciferase reporter, luminescence, 16 h; DNA damage induced by 5-fluorouridine; Potency, µM (highest dose often 46.1 µM), for the others: at the highest dose activity change, negative = inhibition, most hits filed as inhibitors; 330,000 compounds, 2.3% hits; AID 504467; note: potency is the fitted concentration of half-maximal effect; nearly all actives have a fitted effect of over 55% in size
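Cells (2,000 per well) received 5-fluorouridine plus test compound or DMSO and were incubated 16 hr at 37 °C, 5% CO2. Luciferase activity was read by luminescence 30 min after ONE-Glo addition; signal suppression marked inhibition of damage-induced ELG1 function.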
DT40 TDP1 no CPT: qHTS for Inhibitors of human tyrosyl-DNA phosphodiesterase 1 (TDP1): qHTS in cells in absence of CPT | DT40 Tdp1-/- hTDP1 cells, no CPT, ATP luminescence, 48 h | Potency, µM (top dose mostly 46.2 µM), inactives show at the top dose activity change, negative = growth inhibition, hits mostly inhibitors | 420,000 compounds, 15% hits; note: potency is the fitted concentration of half-maximal effect; nearly all actives have a fitted effect of over 55% in size
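A cellular qHTS used chicken DT40 cells lacking endogenous Tdp1 but carrying stably transfected human TDP1. Compounds were applied without camptothecin, and cell growth kinetics were judged by ATP-dependent luminescence after ≥48 hr.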
HT1080 IDH1KD tx: kills HT-1080 cells with IDH1 knockdown; HT-1080 IDH1 knockdown viability, ATP luminescence, 48 h; Potency, µM (series often up to 46.1 µM), without a hit: top-dose activity, negative = toxicity, most hits filed as cytotoxic; 360,000 compounds, 2% hits;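 note: potency is the fitted concentration of half-maximal effect; 0% = DMSO wells and -100% = cell-free medium wells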
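Viability of IDH1-knockdown HT-1080 fibrosarcoma cells was assessed by CellTiter-Glo after 48 h at 37 °C with titrated compound; concentration-effect curves were classified by fit quality and response size.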
DT40 TDP1 CPT: growth inhibition of DT40 Tdp1-/-;hTDP1 cells with camptothecin (screen for TDP1 inhibitors); chicken DT40 Tdp1-/-;hTDP1 cells + 20 nM CPT, ATP luminescence, 48 h; Potency, µM (series often up to 46.2 µM), for the others: top-dose activity change, negative = growth inhibition, most hits filed as inhibitors; 420,000 compounds, 12% hits; AID 686979; note: potency is the fitted concentration of half-maximal effect; nearly all actives have a fitted effect of over 55% in size
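Chicken DT40 Tdp1-/- cells complemented with human TDP1, 400 cells/well, exposed to compounds plus 20 nM camptothecin for at least 48 h at 37 C; viability read as ATP content by CellTiter-Glo luminescence.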
Starred values were filed as active, the others as inactive; ? = inconclusive; nt = no result shown; [ ] = another dose, or the depositor's remark. Unless noted, calls come from the whole dose curve; as a rule, active = well fitted curve in the direction sought with a large enough effect; inconclusive = small, poorly fitted or top-dose-only effect, or another doubt; inactive = no such curve, though single readings can be large; an effect the other way counts as inactive or inconclusive. Unless noted, % is set by controls: 0 for no effect and ±100 for the full control effect.

SMILES | HT1080NT lethal | IL-1B inflam inh | ELG1 DNA repair | DT40 TDP1 no CPT | HT1080 IDH1KD tx | DT40 TDP1 CPT
C=C1CCN([C@@H](Cc2ccccc2)C(=O)NCCCc2ccccc2)S(=O)(=O)c2ccccc21 | -9.0% | 4.4 | nt | ? | -8.0% | 23.1µM*
CCCCNC(=O)C(NC(=O)c1ccc(=O)[nH]c1)C(=O)c1ccccc1 (stereo unspecified) | 20.8% | 6.0 | nt | 9.9% | 21.6% | 8.8%
COc1ccc(OC(C)C(=O)N2CCCc3ccccc32)cc1 (stereo unspecified) | -0.3% | 9.3 | ? | ? | 5.7% | ?
Cc1c(/C=N/NC(N)=O)c2ccccn2c1C(=O)c1ccncc1 | ? | -21.6 | ? | -20.4% | ? | ?
O=C(COc1ccc(-c2ccccc2)cc1)N/N=C/c1cc(O)ccc1Br | -8.9% | -95.0* | 3.7% | 16.4µM* | ? | ?
Cc1c(C(=O)NCCc2ccc(Cl)cc2)sc2nc3n(c(=O)c12)CCC3 | -2.2% | -6.9 | ? | -22.5% | -1.6% | ?
CCN(Cc1ccccc1)C(=O)c1ccc(CNS(=O)(=O)c2ccc(C)cc2)cc1 | -1.3% | -16.0 | -23.7% | ? | -8.5% | ?
Cc1ccccc1NC(=O)CCN1CCCCCC1 | 15.9% | -21.2 | nt | -19.4% | 5.2% | -4.2%
COc1cccc(NC(=O)C(=O)c2cn(CC(=O)N3CCCC3)c3ccccc23)c1 | -8.6% | ? | 0.0% | ? | -12.3% | ?
CCOC(=O)N1CCN(C(=O)C[C@@H]2C[C@@]3(C(=O)OCC)CCC=C3N(Cc3ccco3)C2=O)CC1 | 24.7% | 3.6 | nt | -12.5% | 10.9% | 0.1%
COc1ccc(OCCn2c(NC(=O)c3ccco3)nc3ccccc32)cc1 | ? | -19.5 | 12.6µM* | 23.1µM* | ? | 18.4µM*
COc1ccccc1NC(=O)c1cc2c(=O)n(Cc3cccs3)ccc2nc1C | nt | nt | nt | 23.1µM* | nt | ?
O=C(Cn1c(=O)oc2cc(Cl)ccc21)Nc1cccc(C(F)(F)F)c1 | nt | nt | nt | 18.4µM* | nt | 18.4µM*
CCOC(=O)N1CCC(N2CCCC(C(=O)c3cccc(OC)c3)C2)CC1 (stereo unspecified) | 1.2% | 19.5 | 4.5% | 16.5% | -0.1% | -19.2%
COc1ccc(OC)c2c1cc(C(=O)N[C@H](C(=O)N1CCC(C(=O)O)CC1)C(C)C)n2C | 14.4% | 13.8 | 4.8% | -5.4% | 11.4% | 0.5%
Nc1c2c(=O)oc(-c3ccccc3)cc2nn1-c1ccccc1 | ? | -99.4* | ? | ? | ? | 25.9µM*
CN1CCN(NC(=O)NC2CCCCC2)CC1 | 10.1% | -10.2 | 5.7% | -0.1% | 17.7% | -6.3%
O=C(CCNC(=O)c1ccc(Br)cc1)NNC(=O)C1COc2ccccc2O1 (stereo unspecified) | 2.8% | 3.1 | 1.1% | -11.9% | 17.0% | 1.5%
O=C(NCc1nc2ccccc2[nH]1)C1=C[C@@H](c2ccc(Br)cc2)C[C@@H](OCCCCO)O1 | -19.0% | 5.3 | ? | ? | -19.7% | -22.6%
Cc1cccc(CC(C)NC(=O)c2oc3c(F)cccc3c2C)n1 (stereo unspecified) | -5.9% | -0.5 | ? | 10.3µM* | -13.3% | ?
Cc1ccc(C=Nc2ccc(N(C)C)cc2)o1 | -28.8% | 20.4 | ? | 2.06µM* | ? | 5.17µM*
CCN(C(=O)COc1ccccc1)C1CCCCC1 | 1.7% | -13.8 | 7.0% | ? | 2.7% | 20.6µM*
CC(C)N(C(=O)COC(=O)c1cccc(S(=O)(=O)N2CC3(C)CC2CC(C)(C)C3)c1)C(C)C (stereo unspecified) | -0.6% | -17.2 | -0.5% | ? | -17.7% | 23.1µM*
NC(=O)CC(NC(=O)Cc1cccc2ccccc12)c1ccc(N2CCc3ccccc3C2)c([N+](=O)[O-])c1 (stereo unspecified) | -26.9% | ? | ? | ? | -18.0% | 16.4µM*
COC(=O)[C@H](Cc1ccccc1)NC(=O)NCCc1ccc(F)cc1 | ? | -5.3 | 0.0% | -24.6% | -17.5% | -0.9%
SMILES | HT1080NT lethal | IL-1B inflam inh | ELG1 DNA repair | DT40 TDP1 no CPT | HT1080 IDH1KD tx | DT40 TDP1 CPT
COc1cccc(N2C(=O)CN(Cc3cc(OC)c(OC)c(OC)c3)C2=S)c1 | 1.0% | 26.6 | 0.4% | 20.6µM* | 1.6% | -3.4%
CCOC(=O)C(C)C(C)=O (stereo unspecified) | ? | ? | 11.7% | 6.51µM* | 58µM* | 6.51µM*
C/C(=N\Nc1nc(N2CCOCC2)nc(N2CCOCC2)n1)c1cccc([N+](=O)[O-])c1 | 1.1% | -3.3 | ? | -17.4% | 4.8% | 4.4%
CC(=O)Nc1cccc(C(=O)/C=C/c2ccc(F)cc2)c1 | 3.6% | -192.2* | ? | 4.61µM* | 11.6µM* | 2.31µM*
CNC(=O)c1cn2c3c(ccc(Cl)c3c1=O)OC(C)C2 (stereo unspecified) | 7.8% | -5.3 | nt | 4.8% | 10.2% | 15.6%
Cc1ccc(S(=O)(=O)N2CCN(C(=O)COC(=O)CNC(=O)c3ccc(Cl)cc3Cl)CC2)c(C)c1 | -2.9% | 15.7 | nt | -13.7% | 2.8% | -1.1%
O=C1C=C(Nc2ccc(Cl)cc2Cl)CC(c2ccco2)C1 (stereo unspecified) | 3.66µM* | -2.0 | ? | 4.11µM* | 2.31µM* | 3.66µM*
CSc1nc(N)c(C#N)c(-c2ccc(Cl)cc2)c1C#N | ? | -4.5 | 3.8% | 16.4µM* | ? | -18.1%
O=c1[nH]nc(SCCS(=O)(=O)c2ccc(F)cc2)n1-c1ccc2c(c1)OCCO2 | -16.5% | -91.8* | 19.9% | 16.4µM* | ? | ?
COC(=O)c1cccc(NC(=O)N(C)CCc2c(C)nn(C)c2C)c1 | nt | nt | nt | -2.5% | nt | 0.4%
COC(=O)C1CCN(C(=O)COC(=O)C2CCN(S(=O)(=O)c3ccc(C)c(C)c3)CC2)CC1 | 5.9% | 31.6 | 15.5% | -12.3% | -2.0% | -9.2%
COc1ccc(-c2sc(Nc3ccc(F)c(F)c3F)nc2CCC(=O)NN)cc1 | ? | ? | ? | ? | -26.3% | ?
Cc1nn(-c2ccccc2)c(Cl)c1/C=N/NC(=O)c1ccccc1F | -18.7% | -1.5 | ? | ? | -16.9% | -25.1%
CC(=O)Nc1cccc(C(=O)/C=C/c2cccs2)c1 | 1.9% | -104.8* | 6.5% | 20.6µM* | -0.6% | ?
CCN(Cc1ccccc1)C(=O)c1ccc(N(C)S(=O)(=O)c2ccc(C)cc2)cc1 | -4.8% | -2.8 | 0.0% | 14.6µM* | -9.2% | 18.4µM*
COc1cc(-c2nnc(SCC(=O)Nc3ccc(C(=O)O)cc3)o2)cc(OC)c1OC | -2.0% | -6.3 | 7.5% | 5.3% | 11.1% | 24.3%
